Data: PubChem BioAssay AID1159580 (chemical genetic matrix, 2015)
Screen size: about 5,500 compounds; about 2,000 (36%) were called active. Inconclusive results (about 18%) are left out. Cut-off read from the data, not from the text of the source: active = normalized growth mostly below about 0.91 (no sharp cut-off); inconclusive = no clear call, values can overlap the other calls; inactive = mostly above about 0.92. The list shows a part of the results.

Assay: chemical genetic growth profiling, strain panel (AID 1159580);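 note: tested at 20 µM; growth read once vehicle control cultures reached saturation at 30 °C; 1 = growth at the plate median or of vehicle wells; lower values mean less growth of the strain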
Details: growth OD

Measured: normalized growth

CC1(C)S[C@@H]2[C@H](NC(=O)Cc3ccccc3)C(=O)N2[C@H]1C(=O)O
inactive: S. cerevisiae deletion strains, locus YJR066W, strain TOR1, active compounds read low 0.941 | S. cerevisiae deletion strains, locus YKL009W, strain mrt4, active compounds read low 1 | S. cerevisiae deletion strains, locus YKL068W, active compounds read low 1 | S. cerevisiae deletion strains, locus YKL085W, strain MDH1 (second series), active compounds read low 1 | S. cerevisiae deletion strains, locus YKL085W, strain MDH1, active compounds read low 1 | S. cerevisiae deletion strains, locus YKL160W, strain elf1, active compounds read low 1.01 | S. cerevisiae deletion strains, locus YKL190W, strain CNB1, active compounds read low 1.01 | S. cerevisiae deletion strains, locus YKR001C, strain vps1, active compounds read low 1.01 | S. cerevisiae deletion strains, locus YKR026C, strain gcn3, active compounds read low 1.03 | S. cerevisiae deletion strains, locus YKR091W, strain srl3, active compounds read low 1.01 | S. cerevisiae deletion strains, locus YLL001W, strain dnm1, active compounds read low 1.03 | S. cerevisiae deletion strains, locus YLL026W, active compounds read low 1.02 | S. cerevisiae deletion strains, locus YLL041C, strain sdh2, active compounds read low 1.01 | S. cerevisiae deletion strains, locus YLR027C, strain aat2, active compounds read low 1.03 | S. cerevisiae deletion strains, locus YLR039C, strain RIC1, active compounds read low 1.04 | S. cerevisiae deletion strains, locus YLR058C, strain SHM2, active compounds read low 1 | S. cerevisiae deletion strains, locus YLR102C, strain apc9, active compounds read low 1.02 | S. cerevisiae deletion strains, locus YLR113W, strain HOG1, active compounds read low 0.986 | S. cerevisiae deletion strains, locus YLR221C, strain rsa3, active compounds read low 1.03 | S. cerevisiae deletion strains, locus YLR258W, strain gsy2, active compounds read low 1.03 | S. cerevisiae deletion strains, locus YLR262C, strain YPT6 (second series), active compounds read low 1 | S. cerevisiae deletion strains, locus YLR262C, strain YPT6, active compounds read low 1.02 | S. cerevisiae deletion strains, locus YLR268W, strain sec22, active compounds read low 1.02 | S. cerevisiae deletion strains, locus YLR320W, strain mms22, active compounds read low 1.04 | S. cerevisiae deletion strains, locus YLR330W, strain CHS5, active compounds read low 1 | S. cerevisiae deletion strains, locus YLR342W, strain FKS1 (second series), active compounds read low 1.01 | S. cerevisiae deletion strains, locus YLR342W, strain FKS1, active compounds read low 1.03 | S. cerevisiae deletion strains, locus YLR357W, strain rsc2, active compounds read low 1.03 | S. cerevisiae deletion strains, locus YLR370C, strain arc18, active compounds read low 1.03 | S. cerevisiae deletion strains, locus YLR371W, strain rom2, active compounds read low 1.02 | S. cerevisiae deletion strains, locus YLR384C, strain iki3, active compounds read low 1.03 | S. cerevisiae deletion strains, locus YLR418C, strain cdc73, active compounds read low 1.03 | S. cerevisiae deletion strains, locus YML016C, strain PPZ1, active compounds read low 1.01 | S. cerevisiae deletion strains, locus YML032C, strain rad52, active compounds read low 1.02 | S. cerevisiae deletion strains, locus YML120C, strain ndi1, active compounds read low 1.04 | S. cerevisiae deletion strains, locus YML124C, strain tub3, active compounds read low 1.02 | S. cerevisiae deletion strains, locus YMR058W, strain fet3, active compounds read low 1.01 | S. cerevisiae deletion strains, locus YMR078C, strain ctf18, active compounds read low 1.03 | S. cerevisiae deletion strains, locus YMR125W, strain sto1, active compounds read low 1.06 | S. cerevisiae deletion strains, locus YMR129W, active compounds read low 1.03 | S. cerevisiae deletion strains, locus YMR205C, strain PFK2, active compounds read low 1.03 | S. cerevisiae deletion strains, locus YMR223W, strain ubp8, active compounds read low 1.02 | S. cerevisiae deletion strains, locus YMR231W, strain pep5, active compounds read low 1.03 | S. cerevisiae deletion strains, locus YMR263W, strain SAP30, active compounds read low 1 | S. cerevisiae deletion strains, locus YMR307W, strain GAS1, active compounds read low 1.01 | S. cerevisiae deletion strains, locus YNL067W, strain RPL9B, active compounds read low 1 | S. cerevisiae deletion strains, locus YNL071W, strain lat1, active compounds read low 1.02 | S. cerevisiae deletion strains, locus YNL128W, strain TEP1, active compounds read low 1.01 | S. cerevisiae deletion strains, locus YNL183C, strain NPR1, active compounds read low 0.944 | S. cerevisiae deletion strains, locus YNL209W, strain ssb2, active compounds read low 1.02 | S. cerevisiae deletion strains, locus YNL233W, strain BNI4, active compounds read low 0.999 | S. cerevisiae deletion strains, locus YNL248C, strain rpa49, active compounds read low 1.03 | S. cerevisiae deletion strains, locus YNL250W, strain rad50, active compounds read low 1.02 | S. cerevisiae deletion strains, locus YNL271C, strain bni1, active compounds read low 1.02 | S. cerevisiae deletion strains, locus YNL298W, strain CLA4, active compounds read low 1.01 | S. cerevisiae deletion strains, locus YNL307C, strain MCK1, active compounds read low 1.03 | S. cerevisiae deletion strains, locus YNL322C, strain KRE1 (second series), active compounds read low 1.04 | S. cerevisiae deletion strains, locus YNR049C, strain mso1, active compounds read low 1.01 | S. cerevisiae deletion strains, locus YNR052C, strain pop2, active compounds read low 1.02 | S. cerevisiae deletion strains, locus YOL006C, strain TOP1, active compounds read low 1.02 | S. cerevisiae deletion strains, locus YOL012C, strain htz1 1.12 | S. cerevisiae deletion strains, locus YOL147C, strain pex11, active compounds read low 1.02 | S. cerevisiae deletion strains, locus YOR001W, strain rrp6, active compounds read low 1.04 | S. cerevisiae deletion strains, locus YOR061W, strain CKA2, active compounds read low 1.01 | S. cerevisiae deletion strains, locus YOR069W, strain VPS5, active compounds read low 0.998 | S. cerevisiae deletion strains, locus YOR070C, strain gyp1, active compounds read low 1.03 | S. cerevisiae deletion strains, locus YOR080W, strain dia2, active compounds read low 1.02 | S. cerevisiae deletion strains, locus YOR083W, strain WHI5, active compounds read low 0.987 | S. cerevisiae deletion strains, locus YOR106W, strain vam3, active compounds read low 1.03 | S. cerevisiae deletion strains, locus YOR136W, strain idh2, active compounds read low 1.02 | S. cerevisiae deletion strains, locus YOR144C, strain elg1, active compounds read low 1.02 | S. cerevisiae deletion strains, locus YOR184W, strain ser1, active compounds read low 1.06 | S. cerevisiae deletion strains, locus YOR231W, strain MKK1, active compounds read low 0.994 | S. cerevisiae deletion strains, locus YOR265W, strain rbl2, active compounds read low 1.01 | S. cerevisiae deletion strains, locus YOR270C, strain vph1, active compounds read low 1.13 | S. cerevisiae deletion strains, locus YOR290C, strain snf2, active compounds read low 1.03 | S. cerevisiae deletion strains, locus YOR316C, strain cot1, active compounds read low 1.02 | S. cerevisiae deletion strains, locus YPL051W, strain arl3, active compounds read low 1.03 | S. cerevisiae deletion strains, locus YPL055C, strain LGE1, active compounds read low 1.01 | S. cerevisiae deletion strains, locus YPL078C, strain atp4, active compounds read low 1.03 | S. cerevisiae deletion strains, locus YPL106C, strain sse1, active compounds read low 1.02 | S. cerevisiae deletion strains, locus YPL240C, strain hsp82, active compounds read low 1.02 | S. cerevisiae deletion strains, locus YPL256C, strain CLN2, active compounds read low 0.966 | S. cerevisiae deletion strains, locus YPR119W, strain clb2, active compounds read low 1.03 | S. cerevisiae deletion strains, locus YPR141C, strain kar3, active compounds read low 1.01 | S. cerevisiae deletion strains, locus YPR163C, strain tif3, active compounds read low 1.03 | S. cerevisiae deletion strains, locus YPR167C, strain met16, active compounds read low 1.02 | S. cerevisiae deletion strains, strain wtn01, active compounds read low 1.01 | S. cerevisiae strains, strain wild type, active compounds read low 1
